An excerpt weighted towards active compounds, which were near 3% of everything screened.
Tau fibril ThT: inhibitors of human tau fibril formation, thioflavin T binding; recombinant tau K18 P301L, heparin-induced fibrillization, ThT fluorescence; P10636; hit rate 2.1% among 270,000; Potency, µM (titrated, usually from 57.4 µM), for the others: top-dose activity, negative = inhibition, hits mostly inhibitors; also: nearly all actives have a fitted effect of over 55% in size
Target sequence (P10636 561-689 P618L limits assumed): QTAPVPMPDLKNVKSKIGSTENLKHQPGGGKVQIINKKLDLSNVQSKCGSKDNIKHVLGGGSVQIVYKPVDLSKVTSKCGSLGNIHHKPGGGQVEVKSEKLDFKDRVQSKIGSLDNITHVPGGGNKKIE
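Heparin-induced fibrillization of the P301L-mutant K18 repeat-domain fragment of human tau was followed by ThT binding in quantitative high-throughput format.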
Tau fluor cs: counter-screen for tau fibril formation inhibitors | tau K18 P301L (four-repeat tau fragment) Alexa594 fluorescence, heparin fibrillization | Potency, µM (series often up to 57.7 µM), for inactives: at the top dose activity change, negative = decrease | hit rate 0.93% among 280,000 | AID 1463; also: nearly all actives have a fitted effect of over 55% in size
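Human K18 P301L tau (15 uM unlabeled plus 0.24 uM Alexa 594-labeled, final) in 100 mM sodium acetate pH 7 was mixed with compound and 20 uM heparin and incubated 6 hr at 37 C.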
Tau fibril FP: blocks human tau fibril formation measured by polarization; P10636; K18 P301L tau heparin fibrillization, Alexa594 FP, 6 h; Potency, µM (doses to about 57.7 µM), inactives show top-dose activity, negative = inhibition, actives largely listed as inhibitors; hit rate 0.39% among 280,000; also: nearly all actives have a fitted effect of over 55% in size
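K18 P301L tau (15 uM unlabeled/0.24 uM Alexa 594-labeled, final) + compound + heparin 20 uM final; 100 mM NaOAc pH 7; 6 hr 37 C; ThT 30 uM final added, 1 hr RT; FP ex 555/em 632 nm.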
TRb-SRC2 inh: disrupts binding of human TR beta to SRC2 | hit rate 0.065% among 280,000 | TRbeta-SRC2 peptide binding, fluorescence polarization; receptor liganded with 1 µM T3 | Potency, µM (titrated, usually from 106 µM), without a hit: at the top dose activity change, negative = inhibition, hits mostly inhibitors | P10828;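 also: plate controls were bound peptide for no effect and peptide without receptor for full effect; nearly all actives have a fitted effect of over 50% in size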
Target sequence (P10828 whole entry, looked up): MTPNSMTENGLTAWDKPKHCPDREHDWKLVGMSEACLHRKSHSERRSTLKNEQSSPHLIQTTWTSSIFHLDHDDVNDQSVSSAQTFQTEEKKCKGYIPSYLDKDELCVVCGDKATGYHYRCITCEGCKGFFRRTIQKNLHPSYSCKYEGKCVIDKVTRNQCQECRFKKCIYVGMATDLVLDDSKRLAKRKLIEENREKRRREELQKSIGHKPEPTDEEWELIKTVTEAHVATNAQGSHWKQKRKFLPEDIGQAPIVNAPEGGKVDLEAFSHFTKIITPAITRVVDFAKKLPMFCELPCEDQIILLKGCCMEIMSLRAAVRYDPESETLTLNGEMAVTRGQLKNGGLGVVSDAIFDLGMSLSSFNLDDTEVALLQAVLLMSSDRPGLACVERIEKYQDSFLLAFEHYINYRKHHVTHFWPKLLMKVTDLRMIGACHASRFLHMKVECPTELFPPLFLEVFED
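Quantitative HTS by FP: 0.6 uM TRb LBD, 20 nM labeled SRC2 20-mer, 1 uM T3, 5% DMSO; 5 hr ambient incubation; % activity per concentration and potencies from concentration series.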
TR SRC2 fluor cs: alters Texas Red total fluorescence, flagging assay interference; TRb/SRC2 Texas Red total fluorescence interference; Potency, µM (series often up to 106 µM), for inactives: top-dose fluorescence change, negative = quenching; hit rate 0.29% among 280,000; active = well fitted curve in either direction with a large enough effect; inconclusive = small, poorly fitted or top-dose-only effect
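Flags fluorescent or light-absorbing compounds by total fluorescence, S + 2P, at 555 nm excitation and 632 nm emission. Mixture: 20 nM Texas Red SRC2 peptide, 0.6 uM human TRb LBD, 1 uM T3, 5% DMSO; compound exposure 5 h at ambient temperature.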
* hit, by the source's call; u = inconclusive; x = not tested or not shown; [ ] = another dose, or the depositor's remark. Unless noted, calls follow the shape of the dose curve; as a rule, active = well fitted curve in the direction sought with a large enough effect; inconclusive = small, poorly fitted or top-dose-only effect, or another doubt; inactive = no such curve, though single readings can be large; an effect the other way counts as inactive or inconclusive. Unless noted, % is scaled to controls: 0 for no effect and ±100 for the full control effect; potency is read from the fitted curve at half-maximal effect.

SMILES	Tau fibril ThT	Tau fluor cs	Tau fibril FP	TRb-SRC2 inh	TR SRC2 fluor cs
CCCCNS(=O)(=O)c1ccc2nc(SCC(=O)Nc3ccccc3Cl)[nH]c2c1	2%	u	25µM*	-4%	-3%
COc1cccc(C(=O)Nc2nc(-c3ccncc3)cs2)c1	u	-4%	10%	u	-26%
Cn1ccc2cc(S(=O)(=O)N3CCC(C(=O)NCCc4ccccc4)CC3)ccc21	5%	-1%	-3%	-2%	-2%
COc1cc(OC)c(NC(=O)Nc2ccc3c(c2)N(C)C(=O)c2ccccc2S3)cc1Cl	u	-25%	5%	1%	-3%
Cc1ccc(-n2[nH]c(C)c(/C=N/Nc3ccc([N+](=O)[O-])cc3[N+](=O)[O-])c2=O)cc1	1.6µM*	3.2µM*[quencher]	10µM*	2%	-25%
O=[N+]([O-])c1cc(Br)c(O)c(/C=N/Nc2nnnn2-c2cccc3ccccc23)c1	16µM*	u	u	12%	-19%
Nn1cnnc1N/N=C\c1ccc(-c2ccccc2[N+](=O)[O-])o1	7.9µM*	u	u	-21%	u
c1cc2ccc3ccc4ccc5cccc6c(c1)c2c3c4c56	x	x	x	-5%[201 µM]	0%[201 µM]
COc1ccc(COC(=O)N/N=C2/C[C@@H](O)[C@@H](O)[C@@H]3[C@@H]4C(=O)N(C[C@@H]5CCCO5)C(=O)[C@H]4CC[C@@H]23)cc1	-5%[11.5 µM]	2%[11.6 µM]	4%[11.6 µM]	1%[11.2 µM]	-19%[11.2 µM]
CCOC(=O)C1=C(Cc2ccc(C)cc2)C(=O)c2ccccc2C1=O	16µM*	u	35µM*	5%	-3%
CC1CCCN(c2ccc(C(=O)Nc3nnc(C4CC4)s3)cc2[N+](=O)[O-])C1 (stereo not given)	4µM*	-25%	u	3%	0%
COc1cc(Nc2nc(SCc3ccc(Cl)cc3)nc3ccccc23)cc(OC)c1	u	u	u	4%	-6%
COc1ccc(-c2oc(NC(=O)c3ccc(C)cc3)c(C#N)c2-c2ccc(OC)cc2)cc1	-10%	u	10%	6%	-2%
O=C(CSc1nnnn1C1CCCCC1)N1CCN(C(=O)c2ccco2)CC1	3.5µM*	-54%	9%[2.34 µM]	1%	5%
CC(=O)c1cc(-c2ccc(F)cc2)n(CCC(=O)NC2CCCCC2)c1C	-17%	-13%	0%	0%	-25%
Cc1csc(N/N=C/c2ccc(O)c([N+](=O)[O-])c2)n1	5µM*	u	-2%	-3%	-26%
O=C1NC(=Nc2ccccc2)S/C1=C\c1cccs1	x	-24%	-10%	8%	-2%
CN(C)c1ccc(/C=N/NC(=O)c2ccc3nc[nH]c3c2)cc1	4.5µM*	u	-12%	-1%	-6%
CC1=C(C(=O)OC(C)C)C2(O)C(=O)c3ccccc3C2(O)N1 (stereo not given)	7.1µM*	-23%	u	3%	-4%
Cc1ccc2nc(-c3cccc(NC(=O)CSc4ccc(Cl)cc4)c3)oc2c1	4%	u	u	6%	4%
O=C(Oc1ccccc1C(=O)Nc1ccccc1)c1ccc(Br)c([N+](=O)[O-])c1	10µM*	u	u	-10%	-1%
O=C(CS)Nc1ccc2ccccc2c1	25µM*	u	u	10%	-1%
CC1=C(C(=O)Nc2ccccc2C)C(c2cccs2)n2nc(SCc3ccccc3)nc2N1 (stereo not given)	-18%	u	u	-2%	0%
CCOC(=O)c1c(N)sc(=S)c2c1CCC2	25µM*	u	u	-19%	-8%
Cc1ccc(C)n1-c1ccc(N2CCOCC2)nc1	13µM*	-29%	-13%	5%	21%
SMILES	Tau fibril ThT	Tau fluor cs	Tau fibril FP	TRb-SRC2 inh	TR SRC2 fluor cs
CC[C@H](C)[C@H](NC(=O)[C@H](CO)NC(=O)[C@H](C)NC(=O)[C@H](C)NC(=O)[C@H](CCC(N)=O)NC(=O)[C@H](CCCCN)NC(=O)[C@H](CCCN=C(N)N)NC(=O)[C@@H](N)CS)C(=O)N[C@@H](CCCCN)C(=O)N[C@H](C(=O)N[C@@H](C)C(=O)N[C@H](C(=O)N[C@@H](CO)C(=O)O)C(C)C)C(C)C	x	x	x	-2%	-1%
COc1ccc(CNCCCSc2nnnn2C)c(OC)c1	7%	8%	9%	-4%	-2%
O=[N+]([O-])c1ccc(Sc2cccc[n+]2[O-])c2nonc12	5µM*	13µM*[quencher]	u	-16%	-27%
C=CCN1C(=O)/C(=C/c2ccc(OCC(=O)O)cc2)S/C1=N/c1nccs1	u	0%	5%	14%	-10%
COc1ccc(/C=C/C(=O)c2c(O)c(OC)c3occc3c2OC)cc1	4.5µM*	u	3%	0%	-3%
COc1ccc(C(=O)c2sc(Nc3ccccc3)c(C(=O)Nc3ccc(OC)c(OC)c3)c2N)cc1	16µM*	16µM*[quencher]	u	2%	-2%
CN(C1=C(NC(=O)c2ccccc2)C(=O)c2ccccc2C1=O)C1CCS(=O)(=O)C1 (stereo not given)	14µM*	-27%	u	2%	0%
CNC(=O)c1ccc(-c2sc3nc(N4CCOCC4)c4c(c3c2N)CCCC4)o1	16µM*	14µM*[quencher]	20%	-20%	-8%
Cc1ccc(C)c(OCC(=O)Nc2ccc(S(=O)(=O)Nc3ccccn3)cc2)c1C	-6%	-17%	4%	9%	-6%
COc1cccc([C@@H]2Oc3ccc(OC)cc3C[C@H]2OC(=O)NS(=O)(=O)c2ccc(F)cc2)c1	-14%	-16%	-9%	1%	1%
COc1ccc(S(=O)(=O)NCCc2sc(-c3cccnc3)nc2C)cc1	-4%	-2%	-3%	8%	-10%
Cc1cc(/C=C2/C(=O)NN(c3ccccc3)C2=O)c(C)n1-c1ccc(O)cc1	13µM*	-22%	11%	4%	-2%
COc1ccc(NC(=O)CC2C(=O)N(c3ccccc3)C(=O)N2Cc2cccnc2)cc1 (stereo not given)	0%	-6%	4%	5%	-1%
CCOC(=O)Cc1cc(=O)n2[nH]c(C)c(-c3ccccc3)c2n1	-7%	1%	-5%	u	45µM*[fluorescent]
CC(C)OC(=O)C[C@H](NC(=O)OC(C)(C)C)c1ccccc1	-6%[11.5 µM]	-2%[11.6 µM]	-3%[11.6 µM]	4%[11.2 µM]	0%[11.2 µM]
Nc1ccc(N2CCN(c3ccc(F)cc3)CC2)cc1	13µM*	u	-7%	1%	-2%
O=C(CNc1cccc2ccccc12)N/N=C/c1cccc(Oc2ccccc2)c1	u	7.9µM*[quencher]	u	7%	-2%
O=C(COC(=O)c1cc(S(=O)(=O)N2CCc3ccccc3C2)ccc1Cl)NCc1ccco1	32µM*	u	u	-3%	0%
Cc1cccc(Oc2ccc(NC(=O)CCC(=O)OCC(=O)c3ccc(Br)cc3)cc2)c1C	-12%	-12%	-6%	-4%	-2%
CSc1nsc(/C=C/Nc2ccc(O)cc2C)c1C#N	16µM*	u	25µM*	45µM*	50µM*[fluorescent]
CCN1CCN(c2nnc(-n3cccc3C(=O)Nc3cccc(OC)c3)s2)CC1	-1%	-5%	-2%	2%	-1%
